Experimental data reported in the supplement of paper PMC3334620.
In all, about 33,000 sequences were measured (“E-score (-0.5 to 0.5)”: median about -8e-05, highest 2% from about 0.23 on). Only a selection was taken, and the highest values are over-represented in it overall.

Each sequence was assayed against T1, Nrg2 (UniProt P38082) (assay: PBM E-score (8-mer binding enrichment) (E-score (-0.5 to 0.5)); higher = stronger / more preferred TF binding). Conditions: protein concentration: 100 nM; construct: GST-full length.
T1 sequence: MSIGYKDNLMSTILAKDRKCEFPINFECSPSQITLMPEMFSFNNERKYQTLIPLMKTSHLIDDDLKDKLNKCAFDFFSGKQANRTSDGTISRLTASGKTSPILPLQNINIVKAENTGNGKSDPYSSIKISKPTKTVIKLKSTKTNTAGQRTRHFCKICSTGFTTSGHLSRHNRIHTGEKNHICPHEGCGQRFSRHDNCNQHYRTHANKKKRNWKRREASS
Protocol: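 Universal 'all 10-mer' protein binding microarrays (Agilent AMADID 015681) probed with GST-tagged S. cerevisiae TFs (full-length or DBD) made by in vitro transcription/translation (PURExpress), about 100-200 nM. Bound TF was detected with fluorescent anti-GST. Each ungapped 8-mer (which stands for itself and its reverse complement) is scored by the PBM enrichment score (E-score), a modified Wilcoxon-Mann-Whitney statistic from -0.5 to +0.5, computed with the Universal PBM Analysis Suite. Scale: above 0.35 generally sequence-specific binding.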

Sequence	PBM E-score
AACGAAAG	-0.0319
TATACAAA	0.148
GACAACTA	0.158
ATACATGC	-0.0508
GAATGATC	-0.0614
GTAAGACA	-0.0374
GATGAACC	-0.0336
CGCATGCA	0.246
ATAATATG	0.198
GGGGTCCA	0.27
AACTCAAG	-0.0395
CCACTGTA	0.064
GCAATACC	0.176
GGCAATTA	0.103
GCTGAAGA	-0.0685
CCTGGGTA	-0.159
AGTAGGTC	-0.219
CGTTGACA	0.00462
CGCGAAGA	0.12
GCCGTCTA	-0.0529
AATATTCA	0.144
CCGACAGA	0.141
ACCCTAAC	0.116
CAACAGGA	-0.152
ACTACAGC	-0.271

Sequence	PBM E-score
GTCCATGA	-0.237
ATGTCGAC	0.254
CCGGGTCC	-0.171
TGGCATAA	0.144
CAGGCGCA	-0.114
ACCCTTGA	0.242
TAGAGCTA	-0.161
CCATATCA	0.00491
ACCCTTAG	0.123
AGCAATAC	0.12
ATACTAAA	0.234
CCCGCATA	0.168
TATAGACA	0.0604
GTCTAAAA	-0.0766
AACAGTGA	-0.0365
GCGCGCGC	0.415
AACGTAGG	-0.148
CTCCGAAA	-0.0954
GCAGCTGA	0.0488
AGCCCATC	-0.0428
AGTTTGAC	-0.104
CCAGTTTC	0.0541
ACCCGCGC	0.229
CGCGCTTA	0.254
CTTATAAA	0.131

Sequence	PBM E-score
GGAACTCA	-0.0697
AATCAACA	0.239
GAGGGCAC	-0.111
AAGCAGTC	-0.135
GATACAAA	0.18
AGGGTCTC	0.308
CAAGCGCC	-0.196
AGCGATCC	-0.129
CCACTACA	0.045
CAGGTTAA	-0.0788
AACCCTGA	0.385
ACGAACAA	0.124
CGAGTTCC	0.0649
ATCCCTGG	0.302
GAAAAATC	0.099
CTCTATAC	-0.0911
CAAATATA	0.03
AGAGGGAC	-0.0381
CCCAGCAA	0.0725
AATCGTGT	0.164
AGTATAAC	-0.131
ATACTATC	0.013
GATATATA	0.247
AATACAAT	0.106
CGGGTCGA	-0.181

Sequence	PBM E-score
CAACAAGG	0.186
TGTTGTAA	0.102
CGGTGATA	-0.0567
ACAATACG	0.0515
ATCTCTCA	0.236
CGGACACG	-0.0788
AGGGCCCG	0.0729
CCATCCTC	-0.111
CAAATAGA	0.296
GTTTACGA	-0.00773
AGCATATC	0.0744
CCCGACAA	0.261
ATTAGTAA	0.245
CCCAACTC	0.256
TAAGCAAA	0.0437
GTATTATA	0.254
AATAATAA	0.0987
CCCCGCGG	0.0578
TACCCTGA	0.265
CCGCGCCA	-0.00589
AACCGCGT	0.0966
CCTCGAGG	0.242
AGACATTC	-0.0988
ACCAATAT	0.213
CACCGCAG	0.0838

Sequence	PBM E-score
GAATTCGA	0.0262
AAGGGACA	0.137
CGCGAAAG	0.122
GCTCGAGC	0.24
CACGCGCA	-0.0169
CATTAAAC	0.0682
AGTATACG	0.0367
CGAGACCG	-0.0751
CCGCGCGA	0.202
ATAATACC	0.171
TATATTAA	0.234
CGGGTTTA	0.104
ATCGTGAA	-0.0316
AACATAAG	0.246
CGAGCGAG	0.249
ATTATGCC	0.115
ACCAACTC	-0.0268
CTCCCTTA	-0.202
AAAATGAC	0.0768
TCATGCAA	0.192
GCTCTCAA	0.047
TAAATGGA	-0.0213
ATCTCAAT	0.0327
CCCTGTGA	0.059
CCCTCGAG	0.143

Sequence	PBM E-score
CAAGTTTC	-0.00709
GCGTTAGA	0.0176
ATATCGAC	0.255
AAGGTAGG	0.00624
GAATCCTC	-0.1
AGATCTAC	0.00881
CAAATGCA	-0.0764
AACACTAG	0.152
CTGTATTA	0.147
GTCGCGAC	0.37
ACCTTAGC	0.025
GCAAGATA	0.229
AGTATATA	0.327
ACACAGGA	-0.0296
CCCGAACG	-0.0859
CGGGTGCA	-0.0669
ACTTAGGG	0.0512
AGGGGGTC	-0.163
AACCTTAC	0.108
GTAGGCGA	0.0848
GAAGGGTC	0.0665
ACCTGACC	-0.197
GAGGTGCC	-0.0447
CTGCTTTC	0.104
GGCGGGGA	0.249

Sequence	PBM E-score
AGTATGAA	0.254
AGTATGAC	0.0675
CGACATCA	0.0768
CAGGGTGC	0.19
ATTGATAC	0.274
GATACCCC	0.0656
ATCAATTA	0.271
ATACTCGA	0.0646
GACAACCA	0.122
CCTGACTA	0.172
CGGTCGAC	-0.0395
GTTGATGA	0.0639
GATAAAAA	-0.00426
GACGGATC	-0.153
AATTGCTG	0.257
ATTGTGCA	0.0869
CTATAGGA	-0.0776
AGTTGGCA	0.1
ACGGACAA	0.233
CTGGGTCC	-0.288
ATTGTGCG	-0.0707
TGACGTCA	0.279
ACAACGGT	-0.0246
